Only some compounds are listed: those with a hit (about 12% of all), similar ones and a draw of the others.
ROMK primary: modulators of human ROMK potassium channel; P48048; Tet-inducible ROMK, thallium flux fluorescence; actives lie on both sides; B-score at 10 µM; 130,000 tested, 2% active;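 active = signal ratio slope over the read window, or its plate-corrected B-score, at least 3 SD from the plate mean, either direction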;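 also: B-score of the F/F0 ratio slope over 7 to 12 s after thallium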
Target sequence (P48048 whole entry, looked up): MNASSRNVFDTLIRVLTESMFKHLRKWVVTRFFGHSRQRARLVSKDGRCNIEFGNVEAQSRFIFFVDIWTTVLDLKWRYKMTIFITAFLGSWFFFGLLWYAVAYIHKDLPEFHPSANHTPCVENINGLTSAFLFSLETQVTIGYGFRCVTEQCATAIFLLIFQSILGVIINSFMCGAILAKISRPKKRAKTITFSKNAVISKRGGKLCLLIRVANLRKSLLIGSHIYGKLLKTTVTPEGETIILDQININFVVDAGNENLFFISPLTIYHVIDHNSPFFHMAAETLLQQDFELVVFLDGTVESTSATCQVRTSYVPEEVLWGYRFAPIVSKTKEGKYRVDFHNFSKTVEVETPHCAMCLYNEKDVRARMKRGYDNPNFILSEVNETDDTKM
WT yeast gro inh: growth inhibition of WT yeast, mitochondrial fusion screen; mitochondrial fusion phenotypic screen, WT strain; inhibition, % at 10 µM; 190,000 tested, 2.1% active; AID 1362; in the data active = inhibition above about 58%; tested in S. cerevisiae
Lmaj promast: Leishmania major promastigote growth inhibition; inhibition, % at 10 µM; 200,000 tested, 9% active; AID 1063; Leishmania major promastigotes, resazurin fluorescence viability; in the data active = inhibition above about 50%;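 also: promastigotes grown with compound for 44 hours at 28 °C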
Calpain2 inh: calpain II (pig) inhibition | purified calpain II, fluorogenic peptide substrate, 30 min | 220,000 tested, 0.37% active | inhibition, % at 16 µM;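 active = inhibition above about 50%, limit read from the data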
Cl transport mod: modulates chloride dependent transport by human KCC2; 190,000 tested, 2.2% active; B-score of Tl+ flux slope (higher = more flux/activation; lower = inhibition) at 10 µM; KCC2 cells, thallium flux FluoZin-2 fluorescence; Q9H2X9;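 active = thallium flux slope and its plate-corrected score both differing from the plate sample mean at a set confidence after two filtering rounds, in either direction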;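 also: slope of fluorescence scaled to starting intensity during 10 to 20 s after thallium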
L major 1uM: blocks Leishmania major promastigote growth at 1 uM, repeat screen. shares compounds with Lmaj promast. L. major promastigote growth, resazurin fluorescence, 48 h. inhibition, % at 1 µM. 1,100 tested, 13% active. AID 1258;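 active = inhibition above about 50% in both repeat tests, limit read from the data; inconclusive = one repeat under the set limit, the other over it; inactive = both repeats under the set limit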
Numbers without * were called inactive; i = inactive; ? = inconclusive; / = no result given.

SMILES	ROMK primary	WT yeast gro inh	Lmaj promast	Calpain2 inh	Cl transport mod	L major 1uM
Cc1ccc(/C=N/NC(=O)c2cc3c(ccc4ccccc43)o2)cc1[N+](=O)[O-]	-0.947	0.6	5.1	25.6	0.704	/
Cn1cc(CN2CCC(CO)CC2)c(-c2ccc(Oc3ccccc3)cc2)n1	/	-2.9	96.5*	-1.0	-0.078	75.4*
Cc1[nH]c2c(Cl)cccc2c(=O)c1CN1CCCC1	/	-5.4	100.0*	21.7	0.974	92.8*
O=[N+]([O-])c1cc(S(=O)(=O)Nc2ccccc2)ccc1-n1nnc2ccccc21	/	-15.3	65.9*	14.4	-2.59	-13.3
Cc1cccc(Nc2nc(N)c([N+](=O)[O-])c(N3CCC(C)CC3)n2)c1	0.36	31.9	14.6	15.8	-0.00127	/
COc1ccc(/C(C)=N/OCC(=O)N2CC3(C)CC2CC(C)(C)C3)cc1 (configuration not stated)	-0.403	29.2	62.9*	35.6	-0.428	-6.4
CC1(C)OC(=O)C(=NNc2ccc(Br)cc2)C(=O)O1	-0.105	3.1	-8.0	8.3	0	/
O=S(=O)(/N=C(/Nc1ccc(F)c(F)c1F)c1ccccc1)c1ccccc1	/	-22.4	88.6*	11.3	-0.0723	-12.3
CCn1cc(C(=O)N[C@H](C)c2ccccc2)c(=O)c2cc(F)c(N3CCN(C)CC3)cc21	0.824	7.5	85.4*	-315.9	1	-9.5
COc1ccc(N2CCN(c3nc4ccccc4nc3NS(=O)(=O)c3ccccc3)CC2)cc1	0.253	32.7	-2.4	-45.5	-1.02	/
COCCCNC(=S)Nc1cccc(SC)c1	-0.101	/	/	14.9	0.389	/
NS(=O)(=O)c1ccc(CCNC(=O)CSc2ncnc3ccccc23)cc1	0.723	12.1	-5.0	23.0	2.64	/
OC(COCC1COc2ccccc2O1)CN1CCN(c2ccccc2F)CC1 (configuration not stated)	/	5.1	65.3*	-7.5	0.118	-9.8
COc1ccc(NC(=O)CSc2nnc(NC(=O)c3ccco3)s2)cc1	0.137	-15.1	-9.2	13.0	0.157	/
Cn1cc2c(=O)n(/N=C/c3ccccc3)cnc2n1	/	2.0	-3.0	8.4	1.03	/
CC(=O)c1ccccc1NS(=O)(=O)c1c(C)nn(-c2ccccc2)c1C	/	2.6	95.6*	-5.4	1.19	42.5
O=[N+]([O-])c1ccc(OCCO)c(P(=O)(c2ccccc2)c2ccccc2)c1	-0.669	/	/	6.3	1.38	/
CC1CCCC(CC(=O)O)(CC(=O)O)C1 (configuration not stated)	/	/	/	10.0	1.37	/
CCCCCOc1ccc(Br)cc1/C(C)=N/NC1=NCCN1	/	69.6	100.4*	-35.9	-0.742	34.8
O=c1sc(Nc2ccccc2)nc2ccsc12	-0.46	4.8	100.0*	-14.7	/	-16.4
COc1ccc2[nH]c(=O)c(CN(C(=O)c3ccco3)C(C)C)cc2c1	/	/	/	-25.0	-0.0258	/
CCOC(=O)N1CCN(c2c(F)cc3[nH]c(=S)[nH]c3c2Br)CC1	/	7.1	50.9*	6.3	1.35	-14.4
NCC12CC3CC(C1)CC(c1ccc(Cl)cc1)(C3)C2	-1.18	73.3*	100.4*	-31.7	2.72	93.6*
CN(C)CCCNc1nc(-c2ccccc2)nc2ccccc12	/	/	/	15.7	/	/
CCC(=O)N(CCc1ccc(OC)c(OC)c1)Cc1cc2ccc(C)cc2n2nnnc12	-0.016	-4.7	19.0	-12.8	-0.772	/
SMILES	ROMK primary	WT yeast gro inh	Lmaj promast	Calpain2 inh	Cl transport mod	L major 1uM
Cc1ccccc1N(C(=O)c1cccs1)c1nc2ccccc2s1	1.58	1.9	98.8*	-14.1	-0.276	?
CN1CCCC1CCNC1C2CC3CC(C2)CC1C3 (configuration not stated)	/	12.1	53.2*	7.2	-0.176	-17.7
CC1CCCCC1NC(=O)C1CC=CCC1C(=O)O (configuration not stated)	-0.388	-19.8	54.6*	4.7	-0.329	-16.0
CCCCc1cc(O)c(CCCC)c(O)c1	-0.647	-0.3	98.8*	-13.8	-0.109	32.1
Cc1cc(C(=O)N(CCC#N)Cc2cccs2)no1	/	/	/	-13.0	0.00365	/
C=CCOc1ccc2c(c1)c(S(=O)(=O)c1ccc(C)cc1)cn2COC	/	8.0	88.0*	/	-0.919	-21.3
CC1=C(C)CC(C(=O)N2CCN(C/C=C/c3ccccc3)CC2)C(C(=O)O)C1 (configuration not stated)	0.318	-9.5	9.9	-31.2	-0.393	/
CC1(CCc2ccccc2)NC(=S)N(c2ccccc2)N1 (configuration not stated)	-0.199	9.0	70.0*	-13.0	0.00619	-11.4
O=S(=O)(NCC(c1cccnc1)N1CCOCC1)c1ccccc1 (configuration not stated)	/	13.6	-2.3	-1.5	0.695	/
CC(C)N(C(=O)COC(=O)CNS(=O)(=O)c1ccccc1F)c1ccccc1	-0.226	-8.2	-6.0	-18.1	0.23	/
COC(=O)c1ccc(Sc2nnnn2-c2ccccc2)c([N+](=O)[O-])c1	1.16	-0.2	99.5*	6.9	-0.101	-1.4
Nc1ccc(Oc2ccc([N+](=O)[O-])cc2[N+](=O)[O-])cc1	2.38	-3.5	55.8*	15.7	/	7.0
Cc1cccc(C)c1-n1nnnc1S(=O)(=O)Cc1ccccc1Cl	-0.331	25.6	76.7*	33.1	-0.884	-19.7
O=C1NC[C@@H](Cc2cccc3ccccc23)N(CC2(c3ccccc3)CC2)C1=O	/	/	/	-44.8	-1.82	/
CC1=CC(C)(C)n2c(O)c(N=N)c3c(C)ccc1c32	/	/	/	28.6	1.35	/
CCC(=O)NC(c1cccc([N+](=O)[O-])c1)c1c(O)ccc2ccccc12 (configuration not stated)	-0.00338	1.8	6.3	-31.2	0.373	/
C/C(=N\O)C(=O)C(CN1CCCCC1)CN1CCCCC1	/	-13.5	78.3*	-8.3	0.0166	1.7
CC(C)(C)C1CCc2sc(-c3nnc(CCl)o3)cc2C1 (configuration not stated)	0.2	68.3*	90.5*	22.1	0.502	-2.1
Brc1cccc(-c2nnc3sc(CNC4CCCC4)cn23)c1	/	15.1	84.8*	-22.2	-0.725	?
C=CCNC(=O)c1ccc(C2SCC(=O)N2Cc2ccccc2)cc1 (configuration not stated)	0.145	-15.0	-4.0	-3.5	0.00267	/
COc1ccccc1NC(=O)c1cc(S(=O)(=O)N2CCC3(CC2)OCCO3)ccc1F	-0.343	-8.2	-5.0	0.5	/	/
Cc1ccc(NC(=O)CC2S/C(=N/c3nccs3)N(C)C2=O)c(C)c1 (configuration not stated)	-1.05	15.8	1.1	-16.3	/	/
CC1(C)CC(=O)c2cc(C(=O)NNc3ccccc3)c(=O)n(-c3ccccc3)c2C1	-0.464	5.7	52.3*	-13.8	-0.518	10.7
CCCNC(=O)c1ccc2c(c1)C1C3CCC(C3)C1C(c1ccccc1)N2 (configuration not stated)	-1.58	62.4*	80.9*	-37.1	1.18	3.2
COc1cccc(OCC(=O)Nc2ccccc2NC(C)=O)c1	/	7.7	-1.1	15.3	-0.38	/
N/N=C(\c1ccccc1)C12CN3CN(CN(C3)C1)C2	0.184	-9.3	52.0*	-1.2	-0.101	-14.4
COC(=O)c1ccc(NC(=O)c2cccc(C)c2[N+](=O)[O-])cc1	-0.411	1.9	14.4	6.4	-1.43	/
Cc1cc(NNC(=O)c2cccc(C(F)(F)F)c2)nc2c1c(C)nn2C	/	/	/	-10.0	0	/
Cc1ccc(/C=C(\C#N)c2nn(-c3ccccc3)c(N)c2C#N)cc1	0.435	-2.9	64.5*	19.5	-0.54	-5.5
O=C(/C=C/c1ccco1)OCC1CCCN2CCCCC12 (configuration not stated)	-0.527	12.4	-2.4	28.3	0.81	/
